Inconclusive results are not listed. Calls of active or inactive are those of the source. The call rests on the fitted dose curve; in most records, active means well fitted curve in the direction sought with a large enough effect; inconclusive means small, poorly fitted or top-dose-only effect, or another doubt; inactive means no such curve, though single readings can be large; an effect the other way counts as inactive or inconclusive.
Legend:
[1] = target: ATP-dependent 6-phosphofructokinase (Trypanosoma brucei brucei) (UniProt O15648); test: qHTS Assay to Find Inhibitors of T. brucei phosphofructokinase: hit validation (AID 492961);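 further: luminescence reports ADP formed as PFK phosphorylates fructose-6-phosphate with ATP; on the % scale 0 is the no-effect control and ±100 the full control effect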
Method in brief: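 In this biochemical qHTS validation, titrated compounds were tested against 1.25 nM PFK with 0.1 mM ATP and 0.5 mM F6P. Percent activity came from controls lacking or containing enzyme.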

[2] = qHTS profiling for inhibitors of Plasmodium falciparum proliferation (AID 504749);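 further: 0% = DMSO vehicle and full inhibition = artemisinin control; nearly all actives have a fitted effect of over 60% in size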; details: P. falciparum in erythrocytes, SYBR Green DNA, 72 h, at 28.7 µM (top of the series)
Method in brief: (§1)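 Infected RBCs, 0.3% parasitemia/2.5% Hct final; cpd 72 h, 37 C, 5% CO2; lysis buffer with saponin/triton/SYBR Green I, o/n RT dark; FI 485/535; norm. to artemisinin (0.29 uM) and DMSO.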

3D7 = test: as above; details: P. falciparum in erythrocytes, SYBR Green DNA, 72 h; series mostly up to 28.7 µM
Method in brief: as §1

ATS189 = test: as above; details: P. falciparum in erythrocytes, SYBR Green DNA, 72 h; series mostly up to 28.7 µM
Method in brief: as §1

CP185 = test: as above; details: P. falciparum in erythrocytes, SYBR Green DNA, 72 h; series mostly up to 28.7 µM
Method in brief: as §1

CP191 = test: as above; details: P. falciparum in erythrocytes, SYBR Green DNA, 72 h; series mostly up to 28.7 µM
Method in brief: as §1

CP192 = test: as above; details: P. falciparum in erythrocytes, SYBR Green DNA, 72 h; series mostly up to 28.7 µM
Method in brief: as §1

CP194 = test: as above; details: P. falciparum in erythrocytes, SYBR Green DNA, 72 h; series mostly up to 28.7 µM
Method in brief: as §1

CP211 = test: as above; details: P. falciparum in erythrocytes, SYBR Green DNA, 72 h; series mostly up to 28.7 µM
Method in brief: as §1

CP217 = test: as above; details: P. falciparum in erythrocytes, SYBR Green DNA, 72 h; series mostly up to 28.7 µM
Method in brief: as §1

CP238 = test: as above; details: P. falciparum in erythrocytes, SYBR Green DNA, 72 h; series mostly up to 28.7 µM
Method in brief: as §1

CP252 = test: as above; details: P. falciparum in erythrocytes, SYBR Green DNA, 72 h; series mostly up to 28.7 µM
Method in brief: as §1

CP262 = test: as above; details: P. falciparum in erythrocytes, SYBR Green DNA, 72 h; series mostly up to 28.7 µM
Method in brief: as §1

CP265 = test: as above; details: P. falciparum in erythrocytes, SYBR Green DNA, 72 h; series mostly up to 28.7 µM
Method in brief: as §1

CP269 = test: as above; details: P. falciparum in erythrocytes, SYBR Green DNA, 72 h; series mostly up to 28.7 µM
Method in brief: as §1

CP286 = test: as above; details: P. falciparum in erythrocytes, SYBR Green DNA, 72 h; series mostly up to 28.7 µM
Method in brief: as §1

CP329 = test: as above; details: P. falciparum in erythrocytes, SYBR Green DNA, 72 h; series mostly up to 28.7 µM
Method in brief: as §1

Dd2 = test: as above; details: P. falciparum in erythrocytes, SYBR Green DNA, 72 h; series mostly up to 28.7 µM
Method in brief: as §1

ECU = test: as above; details: P. falciparum in erythrocytes, SYBR Green DNA, 72 h; series mostly up to 28.7 µM
Method in brief: as §1

FAB9 = test: as above; details: P. falciparum in erythrocytes, SYBR Green DNA, 72 h; series mostly up to 28.7 µM
Method in brief: as §1

Chain of ATP-dependent 6-phosphofructokinase (Trypanosoma brucei brucei) (O15648 whole entry, looked up): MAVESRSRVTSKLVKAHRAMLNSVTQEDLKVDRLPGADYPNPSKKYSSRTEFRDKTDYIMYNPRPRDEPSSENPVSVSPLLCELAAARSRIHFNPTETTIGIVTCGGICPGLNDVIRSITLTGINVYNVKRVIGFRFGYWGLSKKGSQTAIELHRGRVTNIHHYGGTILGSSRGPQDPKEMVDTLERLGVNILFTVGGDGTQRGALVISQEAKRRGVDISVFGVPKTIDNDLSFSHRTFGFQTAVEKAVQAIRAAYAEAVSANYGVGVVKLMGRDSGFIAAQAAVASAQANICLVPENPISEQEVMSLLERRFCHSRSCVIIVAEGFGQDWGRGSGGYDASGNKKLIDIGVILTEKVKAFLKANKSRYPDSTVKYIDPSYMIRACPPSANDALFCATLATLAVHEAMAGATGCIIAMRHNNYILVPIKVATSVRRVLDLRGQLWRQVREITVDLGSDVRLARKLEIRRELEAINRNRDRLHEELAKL

CN1[C@@H]2CC[C@@H]1CC(OC(=O)[C@H](CO)c1ccccc1)C2 (stereo not given in full)
inactive: Potency [1] | activity, negative = inhibition ([2]; parasite line A) 1.09% | activity, negative = inhibition ([2]; parasite line B) 2.23% | Potency (3D7) | Potency (ATS189) | Potency (CP185) | Potency (CP191) | Potency (CP192) | Potency (CP194) | Potency (CP211) | Potency (CP217) | Potency (CP238) | Potency (CP252) | Potency (CP262) | Potency (CP265) | Potency (CP269) | Potency (CP286) | Potency (CP329) | Potency (Dd2) | Potency (ECU) | Potency (FAB9)

CC(=O)NC[C@@H]1CN(c2ccc(N3CCOCC3)c(F)c2)C(=O)O1
inactive: Potency [1] | activity, negative = inhibition ([2]; parasite line A) -12.2% | activity, negative = inhibition ([2]; parasite line B) -9.57% | Potency (3D7) | Potency (ATS189) | Potency (CP185) | Potency (CP191) | Potency (CP192) | Potency (CP194) | Potency (CP211) | Potency (CP217) | Potency (CP238) | Potency (CP252) | Potency (CP262) | Potency (CP265) | Potency (CP269) | Potency (CP286) | Potency (CP329) | Potency (Dd2) | Potency (ECU) | Potency (FAB9)

CC(CCC(=O)O)C1CCC2C3C(=O)C[C@@H]4CC(=O)CC[C@@]4(C)C3CC(=O)[C@]12C (stereo not given in full)
inactive: Potency [1] | activity, negative = inhibition ([2]; parasite line A) -3.83% | activity, negative = inhibition ([2]; parasite line B) 1.51% | Potency (3D7) | Potency (ATS189) | Potency (CP185) | Potency (CP191) | Potency (CP192) | Potency (CP194) | Potency (CP211) | Potency (CP217) | Potency (CP238) | Potency (CP252) | Potency (CP262) | Potency (CP265) | Potency (CP269) | Potency (CP286) | Potency (CP329) | Potency (Dd2) | Potency (ECU) | Potency (FAB9)

OC[C@@H]1O[C@](CO)(O[C@H]2O[C@H](CO)[C@@H](O)[C@H](O)[C@H]2O)[C@H](O)[C@H]1O
inactive: Potency [1] | activity, negative = inhibition ([2]; parasite line A) -1.62% | activity, negative = inhibition ([2]; parasite line B) 7.05% | Potency (3D7) | Potency (ATS189) | Potency (CP185) | Potency (CP191) | Potency (CP192) | Potency (CP194) | Potency (CP211) | Potency (CP217) | Potency (CP238) | Potency (CP252) | Potency (CP262) | Potency (CP265) | Potency (CP269) | Potency (CP286) | Potency (CP329) | Potency (Dd2) | Potency (ECU) | Potency (FAB9)

CN(C)CC/C=C1\c2ccccc2COc2ccc(CC(=O)O)cc21
inactive: Potency [1] | activity, negative = inhibition ([2]; parasite line A) 1.27% | activity, negative = inhibition ([2]; parasite line B) -5.49% | Potency (3D7) | Potency (ATS189) | Potency (CP185) | Potency (CP191) | Potency (CP192) | Potency (CP194) | Potency (CP211) | Potency (CP217) | Potency (CP238) | Potency (CP252) | Potency (CP262) | Potency (CP265) | Potency (CP269) | Potency (CP286) | Potency (CP329) | Potency (Dd2) | Potency (ECU) | Potency (FAB9)

CC1(C)OC[C@@H]2O[C@@]3(C(=O)O)OC(C)(C)O[C@@H]3[C@@H]2O1
inactive: Potency [1] | activity, negative = inhibition ([2]; parasite line A) 1.64% | activity, negative = inhibition ([2]; parasite line B) 11.5% | Potency (3D7) | Potency (ATS189) | Potency (CP185) | Potency (CP191) | Potency (CP192) | Potency (CP194) | Potency (CP211) | Potency (CP217) | Potency (CP238) | Potency (CP252) | Potency (CP262) | Potency (CP265) | Potency (CP269) | Potency (CP286) | Potency (CP329) | Potency (Dd2) | Potency (ECU) | Potency (FAB9)

O=C1C(I)=CC(=C(c2cc(I)c(O)c(I)c2)c2ccccc2C(=O)O)C=C1I
inactive: Potency [1] | activity, negative = inhibition ([2]; parasite line A) 1.17% | activity, negative = inhibition ([2]; parasite line B) -0.638% | Potency (3D7) | Potency (ATS189) | Potency (CP185) | Potency (CP191) | Potency (CP192) | Potency (CP194) | Potency (CP211) | Potency (CP217) | Potency (CP238) | Potency (CP252) | Potency (CP262) | Potency (CP265) | Potency (CP269) | Potency (CP286) | Potency (CP329) | Potency (Dd2) | Potency (ECU) | Potency (FAB9)

CC1OC(OC2CCC3(C)C(CCC4C3CC(O)C3(C)C(C5=CC(=O)OC5)CCC43O)C2)CC(O)C1OC1CC(O)C(OC2CC(O)C(OC3OC(CO)C(O)C(O)C3O)C(C)O2)C(C)O1 (stereo not given)
inactive: Potency [1] | activity, negative = inhibition ([2]; parasite line A) 13.2% | activity, negative = inhibition ([2]; parasite line B) -5.12% | Potency (3D7) | Potency (ATS189) | Potency (CP185) | Potency (CP191) | Potency (CP192) | Potency (CP194) | Potency (CP211) | Potency (CP217) | Potency (CP238) | Potency (CP252) | Potency (CP262) | Potency (CP265) | Potency (CP269) | Potency (CP286) | Potency (CP329) | Potency (Dd2) | Potency (ECU) | Potency (FAB9)

CCCC(=O)O[C@]1(C(=O)COC(C)=O)CC[C@H]2C3C[C@H](F)C4=CC(=O)C=CC4(C)[C@@]3(F)[C@@H](O)CC21C (stereo not given in full)
inactive: Potency [1] | activity, negative = inhibition ([2]; parasite line A) -8.4% | activity, negative = inhibition ([2]; parasite line B) -24.8% | Potency (3D7) | Potency (ATS189) | Potency (CP185) | Potency (CP191) | Potency (CP192) | Potency (CP194) | Potency (CP211) | Potency (CP217) | Potency (CP238) | Potency (CP252) | Potency (CP262) | Potency (CP265) | Potency (CP269) | Potency (CP286) | Potency (CP329) | Potency (Dd2) | Potency (ECU) | Potency (FAB9)

CC1CCC(C(C)C)C(O)C1 (stereo not given)
inactive: Potency [1] | activity, negative = inhibition ([2]; parasite line A) 7.33% | activity, negative = inhibition ([2]; parasite line B) 4.66% | Potency (3D7) | Potency (ATS189) | Potency (CP185) | Potency (CP191) | Potency (CP192) | Potency (CP194) | Potency (CP211) | Potency (CP217) | Potency (CP238) | Potency (CP252) | Potency (CP262) | Potency (CP265) | Potency (CP269) | Potency (CP286) | Potency (CP329) | Potency (Dd2) | Potency (ECU) | Potency (FAB9)

Reference: PubChem BioAssay (NCATS)
